The text below walks through data of paper PMC7862700, “An all-to-all approach to the identification of sequence-specific readers for epigenetic DNA modifications on cytosine”.

Common to all, as to assay: DAPPL (digital affinity profiling via proximity ligation, sequencing); 10 mM Tris-HCl pH 7.5, 50 mM NaCl, 1 mM DTT, 4% glycerol, room temperature, 30 min; GST-TFs on glutathione beads, 16-mer random dsDNA library, 0.1% formaldehyde crosslink after washing; high values mean tight binding
Holding throughout (settings): protein: recombinant; tags: N-terminal GST; dsDNA, one strand shown

The target of one experiment is T1, FLI1 (Homo sapiens, UniProt Q01543 1-452).
T1 sequence: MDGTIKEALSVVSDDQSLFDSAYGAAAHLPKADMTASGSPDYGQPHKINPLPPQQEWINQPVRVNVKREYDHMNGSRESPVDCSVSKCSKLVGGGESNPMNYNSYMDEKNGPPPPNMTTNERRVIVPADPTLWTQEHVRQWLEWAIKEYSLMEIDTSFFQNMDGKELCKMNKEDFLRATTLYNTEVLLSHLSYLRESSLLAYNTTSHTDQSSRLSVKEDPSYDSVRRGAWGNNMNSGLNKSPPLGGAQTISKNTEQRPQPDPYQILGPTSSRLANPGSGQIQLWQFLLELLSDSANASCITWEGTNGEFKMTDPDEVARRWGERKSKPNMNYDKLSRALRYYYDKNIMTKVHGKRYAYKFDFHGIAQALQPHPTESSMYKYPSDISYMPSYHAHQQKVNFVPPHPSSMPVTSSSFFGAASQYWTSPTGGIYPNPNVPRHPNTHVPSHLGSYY
Put shortly:
(§1)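 Human transcription factors carrying a GST fusion were produced in yeast, bound to glutathione beads, tagged with DNA barcodes and pooled together with a tag-only sample. Each pool was held with 200 nmole of a random double-stranded 16-mer DNA library in Tris/NaCl/DTT/glycerol buffer for 30 min at room temperature, then washed, crosslinked in 0.1% formaldehyde, proximity-ligated with BsaI/T4 ligase (1 h, 37 °C), PCR-amplified and sequenced on an Illumina NextSeq500. Binding signal is the read frequency of each hexamer for a given factor divided by its frequency in the tag-only sample.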

For the next experiment, the target named is T2, ELK1 (Homo sapiens, UniProt P19419 1-428).
T2 sequence: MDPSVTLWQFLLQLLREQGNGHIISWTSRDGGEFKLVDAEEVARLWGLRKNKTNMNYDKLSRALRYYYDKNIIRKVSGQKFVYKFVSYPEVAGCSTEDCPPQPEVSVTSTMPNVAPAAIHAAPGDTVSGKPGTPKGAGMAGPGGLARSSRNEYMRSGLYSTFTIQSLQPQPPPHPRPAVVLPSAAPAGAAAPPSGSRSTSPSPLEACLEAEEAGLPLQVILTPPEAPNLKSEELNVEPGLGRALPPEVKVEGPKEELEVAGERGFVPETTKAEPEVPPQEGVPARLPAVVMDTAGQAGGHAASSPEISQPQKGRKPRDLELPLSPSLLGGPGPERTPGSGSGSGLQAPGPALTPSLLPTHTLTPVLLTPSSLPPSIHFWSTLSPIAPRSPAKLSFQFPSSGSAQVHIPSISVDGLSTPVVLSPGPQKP
The method in brief: as §1

The target of another experiment is T3, ERG (Homo sapiens, UniProt P11308 1-479).
T3 sequence: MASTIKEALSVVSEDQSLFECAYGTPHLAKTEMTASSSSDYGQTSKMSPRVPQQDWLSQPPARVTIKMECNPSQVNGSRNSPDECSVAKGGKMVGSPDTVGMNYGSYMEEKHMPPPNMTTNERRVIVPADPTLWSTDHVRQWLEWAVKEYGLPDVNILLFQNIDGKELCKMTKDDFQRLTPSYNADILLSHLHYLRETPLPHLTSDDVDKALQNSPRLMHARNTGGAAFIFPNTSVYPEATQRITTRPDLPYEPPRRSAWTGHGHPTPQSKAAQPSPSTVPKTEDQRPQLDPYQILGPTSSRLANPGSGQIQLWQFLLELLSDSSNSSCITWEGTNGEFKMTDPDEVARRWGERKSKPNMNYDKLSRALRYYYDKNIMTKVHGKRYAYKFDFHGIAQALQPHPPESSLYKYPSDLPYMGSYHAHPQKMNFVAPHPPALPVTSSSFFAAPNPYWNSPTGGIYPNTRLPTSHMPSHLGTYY
Put shortly: as §1

The next experiment concerns the target ELF1 (Homo sapiens, UniProt P32519 1-619). Put shortly: as §1
A further experiment has as its target T4, EHF (Homo sapiens, UniProt Q9NZC4 1-300).
T4 sequence: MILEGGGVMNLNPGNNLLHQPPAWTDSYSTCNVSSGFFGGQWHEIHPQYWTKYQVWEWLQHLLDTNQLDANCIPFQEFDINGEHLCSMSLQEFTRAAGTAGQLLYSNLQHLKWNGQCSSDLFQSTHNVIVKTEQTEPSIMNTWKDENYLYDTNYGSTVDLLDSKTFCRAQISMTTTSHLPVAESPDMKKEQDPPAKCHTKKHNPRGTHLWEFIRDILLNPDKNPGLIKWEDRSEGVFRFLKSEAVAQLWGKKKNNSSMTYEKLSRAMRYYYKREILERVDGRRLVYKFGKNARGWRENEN
Put shortly: as §1

The target of another experiment is SPI1 (Homo sapiens, UniProt P17947 1-270). The method in brief: as §1
In the next experiment the target is SPIB (Homo sapiens, UniProt Q01892 1-262). Put shortly:
as §1

The target of a further experiment is T5, ELK3 (Homo sapiens, UniProt P41970 1-407).
T5 sequence: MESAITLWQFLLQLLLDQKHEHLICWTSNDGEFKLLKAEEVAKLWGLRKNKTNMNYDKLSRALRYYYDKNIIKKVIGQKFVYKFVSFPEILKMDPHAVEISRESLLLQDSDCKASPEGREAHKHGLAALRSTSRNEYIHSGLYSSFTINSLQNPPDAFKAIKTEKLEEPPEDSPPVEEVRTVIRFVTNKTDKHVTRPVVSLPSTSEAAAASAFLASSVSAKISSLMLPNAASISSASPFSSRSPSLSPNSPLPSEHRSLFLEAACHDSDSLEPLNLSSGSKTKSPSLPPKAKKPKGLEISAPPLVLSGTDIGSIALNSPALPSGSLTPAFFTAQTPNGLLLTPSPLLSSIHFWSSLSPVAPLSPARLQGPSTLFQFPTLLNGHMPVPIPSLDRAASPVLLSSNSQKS
Put shortly: as §1

The target of the next experiment is T6, GABPA (Homo sapiens, UniProt Q06546 1-454).
T6 sequence: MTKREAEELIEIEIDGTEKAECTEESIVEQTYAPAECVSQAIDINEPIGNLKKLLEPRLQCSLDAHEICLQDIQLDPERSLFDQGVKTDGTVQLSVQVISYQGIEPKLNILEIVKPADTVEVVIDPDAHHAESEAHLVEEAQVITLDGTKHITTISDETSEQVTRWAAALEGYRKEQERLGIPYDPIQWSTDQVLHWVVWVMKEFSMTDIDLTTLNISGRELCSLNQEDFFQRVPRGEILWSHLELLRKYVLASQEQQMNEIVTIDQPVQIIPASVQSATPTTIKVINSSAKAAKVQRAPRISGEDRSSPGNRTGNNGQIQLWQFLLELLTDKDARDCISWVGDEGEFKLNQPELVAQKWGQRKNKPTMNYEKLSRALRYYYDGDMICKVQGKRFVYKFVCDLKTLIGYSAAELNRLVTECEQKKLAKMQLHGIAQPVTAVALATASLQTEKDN
Put shortly: as §1

Sequence of SPIB (Q01892 whole entry): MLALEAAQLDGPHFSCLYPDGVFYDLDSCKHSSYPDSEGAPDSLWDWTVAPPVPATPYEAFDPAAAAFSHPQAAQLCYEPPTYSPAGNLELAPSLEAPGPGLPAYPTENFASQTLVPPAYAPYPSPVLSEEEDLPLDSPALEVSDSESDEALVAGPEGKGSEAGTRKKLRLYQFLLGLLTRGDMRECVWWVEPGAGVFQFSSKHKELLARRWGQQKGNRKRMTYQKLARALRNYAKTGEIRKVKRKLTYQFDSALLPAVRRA
Sequence of ELF1 (P32519 whole entry): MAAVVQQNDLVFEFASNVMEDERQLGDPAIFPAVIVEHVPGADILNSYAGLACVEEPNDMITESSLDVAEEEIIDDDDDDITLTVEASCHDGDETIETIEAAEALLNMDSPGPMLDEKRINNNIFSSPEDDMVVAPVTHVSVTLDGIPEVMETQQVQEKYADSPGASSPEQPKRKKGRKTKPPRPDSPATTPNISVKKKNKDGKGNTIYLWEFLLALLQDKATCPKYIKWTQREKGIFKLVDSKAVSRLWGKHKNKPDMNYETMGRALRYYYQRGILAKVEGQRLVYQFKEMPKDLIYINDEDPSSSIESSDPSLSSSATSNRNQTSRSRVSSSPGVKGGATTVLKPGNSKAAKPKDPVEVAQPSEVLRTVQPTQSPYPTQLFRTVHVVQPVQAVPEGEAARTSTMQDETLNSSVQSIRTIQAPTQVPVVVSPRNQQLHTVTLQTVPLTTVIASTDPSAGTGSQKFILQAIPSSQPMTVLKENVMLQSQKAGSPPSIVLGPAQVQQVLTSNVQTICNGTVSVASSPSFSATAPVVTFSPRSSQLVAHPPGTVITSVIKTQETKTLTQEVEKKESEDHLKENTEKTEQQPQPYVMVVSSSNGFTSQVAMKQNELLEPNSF

AGATGA: the binding signal in the experiment with FLI1 is 1.06 fold enrichment (6-mer frequency, TF over GST control); in the experiment with ELK1, 1.13 fold enrichment (6-mer frequency, TF over GST control); with ERG, 1.11 fold enrichment (6-mer frequency, TF over GST control); in the experiment with ELF1, 1.14 fold enrichment (6-mer frequency, TF over GST control); with EHF it was 1.06 fold enrichment (6-mer frequency, TF over GST control); with SPI1 it was 1.07 fold enrichment (6-mer frequency, TF over GST control). Also, the binding signal was 1.03 fold enrichment (6-mer frequency, TF over GST control) in the experiment with SPIB and 1.14 fold enrichment (6-mer frequency, TF over GST control) with ELK3.
GTCCAT: the binding signal with FLI1 was 1.22 fold enrichment (6-mer frequency, TF over GST control); with ELK1 it was 1.07 fold enrichment (6-mer frequency, TF over GST control); with ERG it was 1.14 fold enrichment (6-mer frequency, TF over GST control); with ELF1, 1.1 fold enrichment (6-mer frequency, TF over GST control); with EHF, 1.13 fold enrichment (6-mer frequency, TF over GST control); with SPI1 it was 1.08 fold enrichment (6-mer frequency, TF over GST control). Besides, the binding signal in the experiment with SPIB is 1.07 fold enrichment (6-mer frequency, TF over GST control); in the experiment with ELK3 it was 1.2 fold enrichment (6-mer frequency, TF over GST control).
In the case of ACCGAA, the binding signal is 1.09 fold enrichment (6-mer frequency, TF over GST control) with FLI1; 1.04 fold enrichment (6-mer frequency, TF over GST control) in the experiment with ELK1; 1.05 fold enrichment (6-mer frequency, TF over GST control) with GABPA; 1.11 fold enrichment (6-mer frequency, TF over GST control) in the experiment with ELF1; 1 fold enrichment (6-mer frequency, TF over GST control) with EHF; 1.06 fold enrichment (6-mer frequency, TF over GST control) with SPI1. The binding signal with SPIB is 1.01 fold enrichment (6-mer frequency, TF over GST control); in the experiment with ELK3, 1.01 fold enrichment (6-mer frequency, TF over GST control).
In the case of CGATGA, the binding signal with FLI1 was 1.01 fold enrichment (6-mer frequency, TF over GST control); with ELK1 it was 1.09 fold enrichment (6-mer frequency, TF over GST control); with GABPA, 1.05 fold enrichment (6-mer frequency, TF over GST control); with ELF1 it was 1.11 fold enrichment (6-mer frequency, TF over GST control); in the experiment with EHF, 1.08 fold enrichment (6-mer frequency, TF over GST control); in the experiment with SPI1 it was 1.06 fold enrichment (6-mer frequency, TF over GST control). Also, the binding signal with SPIB was 1.01 fold enrichment (6-mer frequency, TF over GST control); in the experiment with ELK3, 1.09 fold enrichment (6-mer frequency, TF over GST control).
For TAATCG, the binding signal with FLI1 was 1.07 fold enrichment (6-mer frequency, TF over GST control); with ELK1 it was 1.09 fold enrichment (6-mer frequency, TF over GST control); in the experiment with GABPA it was 1.14 fold enrichment (6-mer frequency, TF over GST control); in the experiment with ELF1, 1.04 fold enrichment (6-mer frequency, TF over GST control); with EHF it was 1.07 fold enrichment (6-mer frequency, TF over GST control); with SPI1, 1.02 fold enrichment (6-mer frequency, TF over GST control). Also, the binding signal with SPIB was 1.04 fold enrichment (6-mer frequency, TF over GST control); with ELK3 it was 1.07 fold enrichment (6-mer frequency, TF over GST control).
For the sequence CAAATC, the binding signal was 1.06 fold enrichment (6-mer frequency, TF over GST control) with FLI1; 1.08 fold enrichment (6-mer frequency, TF over GST control) with ELK1; 1.14 fold enrichment (6-mer frequency, TF over GST control) in the experiment with ERG; 1.16 fold enrichment (6-mer frequency, TF over GST control) in the experiment with ELF1; 1.12 fold enrichment (6-mer frequency, TF over GST control) in the experiment with EHF; 1.04 fold enrichment (6-mer frequency, TF over GST control) with SPI1. In addition, the binding signal with SPIB was 1.11 fold enrichment (6-mer frequency, TF over GST control); in the experiment with ELK3 it was 1.01 fold enrichment (6-mer frequency, TF over GST control).
For the sequence TGATCA, the binding signal in the experiment with FLI1 is 1.04 fold enrichment (6-mer frequency, TF over GST control); with ELK1, 1.05 fold enrichment (6-mer frequency, TF over GST control); with GABPA, 1.03 fold enrichment (6-mer frequency, TF over GST control); with ELF1 it was 1.07 fold enrichment (6-mer frequency, TF over GST control); with EHF it was 1.08 fold enrichment (6-mer frequency, TF over GST control); with SPI1, 1.02 fold enrichment (6-mer frequency, TF over GST control). Further, the binding signal in the experiment with ELK3 was 1.18 fold enrichment (6-mer frequency, TF over GST control).
With TGGATT, the binding signal with FLI1 is 1.02 fold enrichment (6-mer frequency, TF over GST control); in the experiment with ERG it was 1.05 fold enrichment (6-mer frequency, TF over GST control); with SPI1, 1.02 fold enrichment (6-mer frequency, TF over GST control); with SPIB, 1.05 fold enrichment (6-mer frequency, TF over GST control).
